Assay [1] in a line: Quantitative High-Throughput drug screen in 47 multiple myeloma cell lines against the NCATS MIPE library collection: Delta47_JCRB cell viability assay (AID 1918925; note: nearly all actives have a fitted effect of over 45% in size). The gist of the method:
(§1)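 CellTiter-Glo luminescence (ATP) after 48 h compound exposure, 37C/5% CO2; 500 cells/well; MIPE 4.0 approved/investigational drugs pinned in; DMSO = 100%, media only = 0% viability.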

The nature of assay [2]: Quantitative High-Throughput drug screen in 47 multiple myeloma cell lines against the NCATS MIPE library collection: EJM_DSMZ cell viability assay (AID 1918926; note: nearly all actives have a fitted effect of over 30% in size). The gist of the method: as §1
Assay [3] in a line: Quantitative High-Throughput drug screen in 47 multiple myeloma cell lines against the NCATS MIPE library collection: AMO1_DSMZ cell viability assay (AID 1918927; note: nearly all actives have a fitted effect of over 30% in size). The gist of the method:
as §1

Assay [4] is described as follows: Quantitative High-Throughput drug screen in 47 multiple myeloma cell lines against the NCATS MIPE library collection: ARD_JJKsccE7 cell viability assay (AID 1918929). The gist of the method:
as §1

Assay [5] in a line: Quantitative High-Throughput drug screen in 47 multiple myeloma cell lines against the NCATS MIPE library collection: Karpas620_DSMZ cell viability assay (AID 1918959). Note: nearly all actives have a fitted effect of over 30% in size. Put shortly:
(§2)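 Inhibition of cell viability is measured here. Each line was plated at 500 cells per well, treated with MIPE 4.0 drugs, kept 48 hours at 37C, then assayed for ATP content by CellTiter-Glo luminescence.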

Assay [6] can be described thus: Quantitative High-Throughput drug screen in 47 multiple myeloma cell lines against the NCATS MIPE library collection: KMM1_JCRB cell viability assay (AID 1918960). Note: nearly all actives have a fitted effect of over 30% in size. Put shortly: (§3)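 Myeloma cells, 500 per well, were exposed to MIPE 4.0 drugs by pin transfer for 48 h at 37 °C, 5% CO2. Viability was read as ATP luminescence with CellTiter-Glo, normalised to DMSO-only (100%) and medium-only (0%) wells.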

A short description of assay [7]: Quantitative High-Throughput drug screen in 47 multiple myeloma cell lines against the NCATS MIPE library collection: Karpas417_ECACC cell viability assay (AID 1918961). To be noted: Karpas417 myeloma viability, CellTiter-Glo ATP luminescence, 48 h; viability (% of DMSO): at 45.8 µM (top of the series). The gist of the method: (§4)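 qHTS of the MIPE 4.0 collection: 500 myeloma cells/well, 48 h drug exposure at 37C in 5% CO2, then CellTiter-Glo for 5 min at room temperature before luminescence reading.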

Assay [8] can be described thus: Quantitative High-Throughput drug screen in 47 multiple myeloma cell lines against the NCATS MIPE library collection: KHM11_PLB cell viability assay (AID 1918962). Note: nearly all actives have a fitted effect of over 35% in size. The gist of the method:
as §2

The nature of assay [9]: Quantitative High-Throughput drug screen in 47 multiple myeloma cell lines against the NCATS MIPE library collection: JIM3_ECACC cell viability assay (AID 1918963; note: nearly all actives have a fitted effect of over 35% in size). The gist of the method: as §2
Assay [10] in a line: Quantitative High-Throughput drug screen in 47 multiple myeloma cell lines against the NCATS MIPE library collection: INA6_PLB cell viability assay (AID 1918965; note: nearly all actives have a fitted effect of over 55% in size). Put shortly:
as §4

The nature of assay [11]: Quantitative High-Throughput drug screen in 47 multiple myeloma cell lines against the NCATS MIPE library collection: H1112_PLB cell viability assay (AID 1918967; note: nearly all actives have a fitted effect of over 30% in size). The gist of the method:
as §1

Assay [12] is described as follows: Quantitative High-Throughput drug screen in 47 multiple myeloma cell lines against the NCATS MIPE library collection: Karpas25_ECACC cell viability assay (AID 1918968; note: nearly all actives have a fitted effect of over 35% in size). The gist of the method: as §1
The nature of assay [13]: Quantitative High-Throughput drug screen in 47 multiple myeloma cell lines against the NCATS MIPE library collection: KMS12PE_JCRB cell viability assay (AID 1918972). Note: nearly all actives have a fitted effect of over 30% in size. The gist of the method: as §4
A short description of assay [14]: Quantitative High-Throughput drug screen in 47 multiple myeloma cell lines against the NCATS MIPE library collection: KMS20_JCRB cell viability assay (AID 1918973). Note: nearly all actives have a fitted effect of over 45% in size. The gist of the method: as §1
Assay [15] can be described thus: Quantitative High-Throughput drug screen in 47 multiple myeloma cell lines against the NCATS MIPE library collection: KMS21BM_JCRB cell viability assay (AID 1918974). As to conditions: ATP luminescence, 48 h; viability: at 45.8 µM (top of the series) unless noted. The gist of the method: as §1
Assay [16] can be described thus: Quantitative High-Throughput drug screen in 47 multiple myeloma cell lines against the NCATS MIPE library collection: ARP1_JJKsccF8 cell viability assay (AID 1918928; note: nearly all actives have a fitted effect of over 40% in size). Put shortly:
as §3

The nature of assay [17]: Quantitative High-Throughput drug screen in 47 multiple myeloma cell lines against the NCATS MIPE library collection: JIM1_ECACC cell viability assay (AID 1918964). The gist of the method: as §1
Assay [18] can be described thus: Quantitative High-Throughput drug screen in 47 multiple myeloma cell lines against the NCATS MIPE library collection: JJN3_DSMZ cell viability assay (AID 1918966; note: nearly all actives have a fitted effect of over 50% in size). Put shortly: as §1
Assay [19] in a line: Quantitative High-Throughput drug screen in 47 multiple myeloma cell lines against the NCATS MIPE library collection: KMS12BM_JCRB cell viability assay (AID 1918971). Note: nearly all actives have a fitted effect of over 35% in size. The gist of the method: as §2
Assay [20] in a line: Quantitative High-Throughput drug screen in 47 multiple myeloma cell lines against the NCATS MIPE library collection: KMS27_JCRB cell viability assay (AID 1918970). Note: nearly all actives have a fitted effect of over 30% in size. Put shortly:
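KMS27_JCRB myeloma cells, 500 per well, exposed 48 h at 37 C, 5% CO2 to MIPE 4.0 compounds. Viability from ATP by CellTiter-Glo luminescence, normalized to DMSO (100%) and medium-only (0%) wells.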

The viability is a read-out of living cells in per cent, often relative to untreated cells.

Records with an inconclusive call do not appear. Unmarked numbers belong to inactive results. Activity calls are given as the source filed them. Calls come from the whole dose curve; as a rule, active = well fitted curve in the direction sought with a large enough effect; inconclusive = small, poorly fitted or top-dose-only effect, or another doubt; inactive = no such curve, though single readings can be large; an effect the other way counts as inactive or inconclusive.
Potency is the fitted concentration of half-maximal effect.

`CC(C)(C)c1cc(C(C)(C)C)c(NC(=O)c2c[nH]c3ccccc3c2=O)cc1O`: the Potency result in assay [1], in assay [2], in assay [3], in [4], in assay [5] and in [6] was “inactive” in each case. Besides, the Potency entry in assay [7], in assay [8], in assay [9], in assay [10], in assay [11] and in [12] was “inactive” in each case. Besides, the Potency result in assay [13], in assay [14] and in assay [15] was “inactive” in each case.
For `Cc1c(CN2CCN(S(C)(=O)=O)CC2)sc2c(N3CCOCC3)nc(-c3cnc(N)nc3)nc12`, the Potency in assay [1] was 10.5 nM (active); in [2], 105 nM (active); in assay [3] it was 93.5 nM (active); in assay [16] it was 8.3 nM (active); in [5], 66.2 nM (active); in [9], 66.2 nM (active). Also, the Potency in [17] is 18.7 nM (active); in [10], 264 nM (active); in [18] it was 46.9 nM (active); in assay [11] it was 1180 nM (active); in assay [12] it was 18.7 nM (active); in [19], 13.2 nM (active). The Potency in assay [14] was 37.2 nM (active).
In the case of `Cc1ccc2nc(NC(=O)CSc3nc4c(c(=O)n3-c3ccccc3)SCC4)sc2c1`, the Potency in assay [1] is 18700 nM (active); in [2], 6620 nM (active); in assay [3], 9350 nM (active); in assay [4], 13200 nM (active); in [7] it was 23500 nM (active); in assay [9] it was 18700 nM (active). For the same compound, the Potency is 11800 nM (active) in assay [11], 5260 nM (active) in assay [12], 9350 nM (active) in assay [19] and 11800 nM (active) in [15].
Regarding `COc1cc2ncn(-c3cc(OCc4ccccc4C(F)(F)F)c(C(N)=O)s3)c2cc1OC`, the Potency in [1] was 7430 nM (active); in [2] it was 2640 nM (active); in [3] it was 743 nM (active); in assay [4], 935 nM (active); in assay [5] it was 235 nM (active); in [6], 469 nM (active). Also, the Potency is 13200 nM (active) in [7]; 469 nM (active) in assay [9]; 296 nM (active) in assay [17]; 16600 nM (active) in assay [18]; 7430 nM (active) in [11]; 132 nM (active) in assay [20]. The results for the Potency in assay [19] and in assay [15] were 833 nM (active) and 1320 nM (active), respectively.
In the case of `Cc1cc(Nc2cc(CN3CCOCC3)c3nc(C)c(Cc4ccc(Cl)cc4F)n3n2)n[nH]1`, the Potency was 10500 nM (active) in assay [1]; 16600 nM (active) in assay [2]; 526 nM (active) in assay [3]; 13200 nM (active) in assay [16]; 4690 nM (active) in assay [9]; 418 nM (active) in assay [17]. For the same compound, the Potency was 2350 nM (active) in [10]; 18700 nM (active) in [18]; 23500 nM (active) in assay [11]; 20900 nM (active) in [12]; 5260 nM (active) in [19]; 5260 nM (active) in assay [14].
Consider `CC(=O)Nc1nc(C)c(-c2ccc(Cl)c(S(=O)(=O)NCCO)c2)s1`, for which the Potency in assay [1] is 662 nM (active); in assay [2] it was 11800 nM (active); in assay [3], 1320 nM (active); in assay [5], 6620 nM (active); in assay [6], 3720 nM (active); in assay [7], 132 nM (active). Besides, the Potency in assay [8] is 935 nM (active); in assay [9], 4690 nM (active); in assay [17], 1180 nM (active); in [10], 1050 nM (active); in assay [18], 18700 nM (active); in assay [11] it was 1480 nM (active). The Potency in [19] is 18700 nM (active); in [13], 5260 nM (active); in assay [14] it was 1180 nM (active); in assay [15], 1660 nM (active).
Consider `CC(C)CC(=O)Nc1n[nH]c2c1CN(C(=O)C1CCN(C)CC1)C2(C)C`, for which the Potency is 166 nM (active) in [1]; 1660 nM (active) in assay [2]; 1660 nM (active) in assay [3]; 1050 nM (active) in assay [16]; 2640 nM (active) in assay [5]; 1180 nM (active) in assay [6]. In addition, the Potency in assay [7] is 526 nM (active); in assay [8], 1180 nM (active); in assay [9], 833 nM (active); in assay [10] it was 296 nM (active); in assay [18] it was 2090 nM (active); in assay [11], 3320 nM (active). The Potency in [12] is 1870 nM (active); in assay [20], 1180 nM (active); in assay [19] it was 1660 nM (active); in assay [13], 2350 nM (active); in [14], 1050 nM (active); in assay [15] it was 29.6 nM (active).
Turning to `COc1ccc(CC2c3cc(OC)c(OC)cc3CC[N+]2(C)CCC(=O)OCCCCCOC(=O)CC[N+]2(C)CCc3cc(OC)c(OC)cc3C2Cc2ccc(OC)c(OC)c2)cc1OC` (stereo unspecified), the Potency in assay [1] is 3280 nM (active). The viability, % of control in assay [2] is 94.3% [at 5.15 µM]. Besides, the viability, % of DMSO in [3] is 97.7% [at 5.15 µM]; in assay [19] it was 113% [at 5.15 µM]. Further, the viability was 97.8% [at 5.15 µM] in assay [4] and 104% [at 5.15 µM] in [11]. In addition, the figures for the viability (% of DMSO) in assay [5], in [6] and in assay [17] were 107% [at 5.15 µM], 84% [at 5.15 µM] and 83.6% [at 5.15 µM], respectively. For the same compound, the viability, % of DMSO control in assay [8] is 95.7% [at 5.15 µM]. Also, in assay [9], the viability, percent of control was 105% [at 5.15 µM]. The viability (% of control) in assay [12] is 100% [at 5.15 µM].
In the case of `O=C(c1cncc(Br)c1)N1CCC(N2CCCC2)CC1`, the Potency result in assay [1], in assay [2], in assay [3], in [5], in assay [6] and in assay [9] was “inactive” in each case. Besides, the Potency result in assay [11], in assay [13] and in assay [14] was “inactive” in each case. In assay [16], the Potency was 16600 nM (active).
As to `COc1cc(Nc2ncc(F)c(Nc3ccc4c(n3)N(COP(=O)(O)O)C(=O)C(C)(C)O4)n2)cc(OC)c1OC`, the Potency was 5900 nM (active) in [1]; 23500 nM (active) in [2]; 5260 nM (active) in assay [3]; 1180 nM (active) in assay [4]; 1180 nM (active) in assay [6]; 1050 nM (active) in assay [7]. Besides, the Potency in [9] was 1660 nM (active); in assay [17], 1180 nM (active); in assay [11] it was 1660 nM (active); in assay [12], 3320 nM (active); in assay [14], 1660 nM (active); in assay [15], 743 nM (active).
As for `Cc1cc(Nc2cc(N3CCN(C)CC3)nc(C=Cc3ccccc3)n2)n[nH]1`, the Potency in [1] is 3820 nM (active); in assay [2], 38200 nM (active); in assay [3], 8550 nM (active); in [16] it was 4290 nM (active); in assay [5], 12100 nM (active); in assay [9], 7620 nM (active). The Potency in assay [17] is 4810 nM (active); in assay [10], 3400 nM (active); in assay [18], 30300 nM (active); in [11], 38200 nM (active); in [12], 8550 nM (active); in assay [20], 15200 nM (active). Further, the Potency in assay [19] was 48100 nM (active); in [14] it was 4290 nM (active).

Values taken from PubChem BioAssay (NCATS).
